Results as given in PubChem BioAssay (NCI).
Where “and” joins values, the source holds several entries; their conditions need not be identical. Equal entries are not always repeated. About 83,000 compounds went through this panel and 20% of them were active in at least one assay; those are over-represented in the sample as a whole.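 Single-dose data. Exposure time 48 hours. Values below 10 considered active.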 Calls of active or inactive are those of the source.

test system: NCI-H522 lung; assay: NCI-60 one-dose screen, 48 h (100 = growth as untreated, 0 = no growth, -100 = all killed); conditions: 10 µM unless noted
Procedure: Growth inhibition of the NCI-H522 human Non-Small Cell Lung tumor cell line is measured as a screen for anti-cancer activity. Cells are grown in 96 well plates and exposed to the test compound for 48 hours. Compounds are tested at a single concentration, which is 10^-5 M for most compounds. The reported endpoint is percent growth (GI% or GIPRCNT), where numbers from 0 - 100% represent growth inhibition, and numbers from -100% - 0 represent cell death. For example, a value of 40 represents 60% growth inhibition. A value of 0 means no net growth occurred over the course of the experiment. A value of -40 indicates 40% of cells at the beginning of the experiment died by the end of the experiment. A value of -100 means all cells are dead at the end of the experiment.
NCI-60 Human Tumor Cell Lines Screen was performed using the standard one-dose NCI protocol, which is described in more detail at https://dtp.cancer.gov/discovery_development/nci-60/default.htm.
Compounds with GIPRCNT values below 10 were considered active. Activity score was based on GIPRCNT using the following formula: […]
Score is 0 for GIPRCNT values of 100 or above, 50 for GIPRCNT values of 0, and 100 for GIPRCNT values of -100.

| SMILES | growth |
| --- | --- |
| CN1C2C=CC(=O)C1C1C(=O)N(c3ccccc3)C(=O)C12 (stereo not given) | -8.8% (active) |
| CCN(CC)C(CC(=O)c1ccccc1)C(=O)c1ccccc1 (stereo not given) | 71.7% (inactive) |
| OCc1ccccc1F | 71.1% (inactive) |
| N#Cc1c[nH]n2ccnc12 | 87.8% (inactive) |
| O=C(O)c1ccc2c3ccc(C(=O)O)c4c(C(=O)O)ccc(c5ccc(C(=O)O)c1c25)c43 | 95.3% (inactive) |
| CN(C)C(=N)N=C(N)N | 64.1% (inactive) and 166% (inactive) |
| CCOc1ccc(/C=C\C(=O)O)cc1 | 115% (inactive) |
| CC(=O)Oc1cc(C)c(OC(C)=O)c(C)c1C | 103% (inactive) |
| N=C(N=C(N)N)N1CCOCC1 | 94.7% (inactive) and 107% (inactive) |
| Cn1c(N)c(N=O)c(=O)n(C)c1=O | 97% (inactive) and 73.4% (inactive) |
| Cc1ccc([N+](=O)[O-])cc1Br | 88% (inactive) |
| O=C1CCC(=O)N1CC1CC2CCC1C2 (stereo not given) | 91.8% (inactive) and 95.2% (inactive) |
| CC(=O)Nc1ccc(OC(C)=O)cc1 | -31.9% (active) and 105% (inactive) |
| NC(=O)Cc1nc(O)cc(=O)[nH]1 | 77% (inactive) |
| COc1cc(NCCCCCNC(C)C)c2ncccc2c1 | 92.2% (inactive) and 42% (inactive) |
| O=C(O)C1CSCN1 (stereo not given) | 99.7% (inactive) and 96.1% (inactive) |
| CN(C=O)c1ccccc1 | 92.9% (inactive) |
| OCCSc1ccc(Cl)cc1 | 101% (inactive) and 76.5% (inactive) |
| COc1ccc2oc3c(ccc[n+]3C)c(=O)c2c1 | 82.7% (inactive) |
| Cc1onc(-c2c(F)cccc2Cl)c1-c1ncc(-c2ccc(Cl)cc2)o1 | 35.1% (inactive) |

| SMILES | growth |
| --- | --- |
| CCOC(C)=N | 87.3% (inactive) |
| ON=C(C1CCCCC1)C1CCCCC1 | 107% (inactive) |
| CC(CN(C)C)CN1c2ccccc2Sc2ccccc21 (stereo not given) | 81.1% (inactive) and 116% (inactive) and 87.2% (inactive) |
| N#Cc1c(N)nc2c(c(-c3ccc(Cl)cc3)nn2-c2ccccc2)c1C#N | 102% [100 µM] (inactive) |
| O=C(O)/C=C/C=C/c1ccccc1 | 94.8% (inactive) and 106% (inactive) |
| CC1NC(C)c2ccc3ccccc3c2O1 (stereo not given) | 88.6% (inactive) |
| CCCCOC1NC(=O)NC(=O)C1(F)C(=O)OCC (stereo not given) | 80.1% (inactive) |
| Cc1nc(Nc2ccc(Cl)cc2)c2cnn(-c3ccccc3)c2n1 | 105% (inactive) |
| O=C1C=CC(n2cc(F)c(=O)[nH]c2=O)O1 (stereo not given) | 76.2% (inactive) |
| Cn1c(-c2ccccc2)cc(=O)cc1-c1ccccc1 | 56.4% (inactive) |
| CC(=O)Oc1ccc(C2(c3ccc(OC(C)=O)cc3)C(=O)Nc3ccccc32)cc1 | 95.7% (inactive) and 83.2% (inactive) |
| Nc1nc(=S)c2[nH]cnc2[nH]1 | -4.74% (active) and 7.57% (active) |
| CC1(CO)CCCC1NCCNC1CCCC1(C)CO (stereo not given) | 94.3% (inactive) |
| CC1CCC(=O)N1c1ccc(N)cc1 (stereo not given) | 85.2% (inactive) |
| CCCCCCC(C)CC1=C(O)c2ccccc2C(=O)C1=O (stereo not given) | 56.2% (inactive) |
| O=C(c1ccc(Cl)cc1)C1C(c2ccccc2)C1[N+](=O)[O-] (stereo not given) | 101% (inactive) |
| C#CCOC(=O)C(N)CS (stereo not given) | 111% (inactive) |
| CC1(C)OC(=O)C(=Cc2ccc(C#N)cc2)C(=O)O1 | 79% (inactive) and 103% (inactive) |
| Cc1ccc(S(=O)(=O)n2ccnc2)cc1 | 95.8% (inactive) |
| O=C(c1ccncc1)c1c(Cc2ccccc2)ccc2ccccc12 | 27.8% (inactive) |
